Experiment [1] in a line: TOX21_p53_BLA_p2_viability: Viability Assessment in the Tox21 HCT-116 p53 Agonism Beta-lactamase Assay, Phase 2 (AID 2283591).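 Further: compound exposure lasted 16 h at 37 °C; actives lower the ATP signal meaning cytotoxicity.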 The essentials: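 HCT116 p53-bla cells, 4000/well, dosed after 5 h plating (217-fold dilution of DMSO stocks) and incubated 16 h at 37C. Viability taken as cellular ATP by CellTiter-Glo luminescence after 30 min RT; signal loss marks cytotoxicity.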

Experiment [2] has as its target Cellular tumor antigen p53 (Homo sapiens) (UniProt P04637). The experiment in a line: TOX21_p53_BLA_p2_ratio: Tox21 HCT-116 p53 Agonism Beta-lactamase Assay, Ratio, Phase 2 (AID 2283592). In short, it runs like this:
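Plated HCT116 p53-bla cells (4000/well) received compound after 5 h, then 16 h at 37C/5% CO2. CCF4-AM added, 2 h RT. Ratio of 460 to 530 nm emission taken as the p53 reporter signal.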

Experiment [3] in a line: TOX21_p53_BLA_p3_viability: Viability Assessment in the Tox21 HCT-116 p53 Agonism Beta-lactamase Assay, Phase 3 (AID 2283593).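 Further: cells exposed to compound for 16 h before reading.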 In short, it runs like this: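 HCT116 cells, 4000/well, dosed 5 h after plating by pin transfer (217-fold dilution from DMSO stock) and incubated 16 h at 37C, 5% CO2. Viability read as ATP luminescence with CellTiter-Glo after 30 min at room temperature.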

Experiment [4] addresses Cellular tumor antigen p53 (Homo sapiens) (UniProt P04637). The experiment in a line: TOX21_p53_BLA_p3_ratio: Tox21 HCT-116 p53 Agonism Beta-lactamase Assay, Ratio, Phase 3 (AID 2283596). The essentials: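 Cells were seeded at 4000/well, rested 5 h at 37C, then dosed with DMSO compound solutions (217-fold dilution) for 16 h. CCF4-AM substrate was loaded for 2 h at room temperature, and the 460/530 nm emission ratio was fitted for gain of signal versus DMSO.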

For experiment [5] the target is unchanged. Description: TOX21_p53_BLA_p5_ratio: Tox21 HCT-116 p53 Agonism Beta-lactamase Assay, Ratio, Phase 5 (AID 2283599). The essentials: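 HCT-116 p53-bla cells (4000/well) plated 5 h, dosed with compound (217-fold DMSO dilution) for 16 h at 37 C; CCF4-AM substrate 2 h at room temperature. Activity is the 460/530 nm emission ratio (405 nm excitation), fitted in gain-of-signal direction versus DMSO.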

Experiment [6] in a line: TOX21_p53_BLA_p5_viability: Viability Assessment in the Tox21 HCT-116 p53 Agonism Beta-lactamase Assay, Phase 5 (AID 2283600). In short, it runs like this:
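Workflow: seed 4000 cells per well, wait 5 h, add compounds (DMSO, 217-fold dilution), incubate 16 h, load CCF4-AM 2 h, add CellTiter-Glo, read luminescence after 30 min.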

Experiment [7] deals with Cellular tumor antigen p53 (Homo sapiens) (UniProt P04637). Description: TOX21_p53_BLA_p4_ratio: Tox21 HCT-116 p53 Agonism Beta-lactamase Assay, Ratio, Phase 4 (AID 2283601). The essentials:
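HCT-116 p53 beta-lactamase reporter cells (4000/well) preincubated 5 h, then compound (217-fold dilution of DMSO stock) for 16 h at 37C. CCF4-AM substrate added 2 h at room temperature; 460/530 nm emission ratio fitted upward versus DMSO.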

Experiment [8] is described as follows: CCTE_Harrill_HTTr_Viability_MCF7: CCTE's 6-hour Cell Viability Assessment for the High-Throughput Transcriptomics (HTTr) Platform, in MCF-7 cells cultured in DMEM + 10% fetal bovine serum, Harrill Lab (AID 2284010; active means hit-call score of the fitted dose curve at least 0.9, where 1 is the maximum; inactive means score below 0.9). In short, it runs like this: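 Propidium iodide exclusion, imaged by high-content analysis, gauged viability after a six-hour exposure across eight concentrations. Cells were MCF-7 grown in DMEM with 10% fetal bovine serum; fits run in both directions against DMSO.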

The nature of experiment [9]: CCTE_Harrill_HTTr_Apoptosis_MCF7: CCTE's 6-hour Apoptosis Assessment for the High-Throughput Transcriptomics (HTTr) Platform, in MCF-7 cells cultured in DMEM + 10% fetal bovine serum, Harrill Lab (AID 2284011; active means hit-call score of the fitted dose curve at least 0.9, where 1 is the maximum; inactive means score below 0.9). The essentials:
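MCF-7 (DMEM + 10% FBS), 384-well; 8-pt dilution series, 6 h chemical exposure; caspase-3/7 activation via CellEvent Caspase 3/7 Green, HCI; bidirectional fit vs DMSO.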

Experiment [10] is described as follows: ACEA_ER_AUC_viability: ACEA Biosciences xCELLigence Real-Time Cell Analysis on Estrogen Receptor Agonism for Viability (AID 2283782).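 Further: hit means loss of impedance signal meaning reduced cell growth or viability.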 In short, it runs like this:
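Read-out: real-time electrical impedance (RT-CES) area under curve, loss of signal taken as reduced viability, normalized to DMSO baseline. T-47D cells, charcoal-stripped serum medium, compounds up to 100 uM final, continuous exposure, 80 h.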

The source of these data is PubChem BioAssay (EPA / NIEHS).

Records with an inconclusive call do not appear. The source made the active and inactive calls. How the source made its calls, unless noted: active means hit-call score of the fitted dose curve at least 0.9, where 1 is the maximum; inconclusive means response in the unintended direction; inactive means score below 0.9.

Sequence of Cellular tumor antigen p53 (Homo sapiens) (P04637 whole entry, looked up): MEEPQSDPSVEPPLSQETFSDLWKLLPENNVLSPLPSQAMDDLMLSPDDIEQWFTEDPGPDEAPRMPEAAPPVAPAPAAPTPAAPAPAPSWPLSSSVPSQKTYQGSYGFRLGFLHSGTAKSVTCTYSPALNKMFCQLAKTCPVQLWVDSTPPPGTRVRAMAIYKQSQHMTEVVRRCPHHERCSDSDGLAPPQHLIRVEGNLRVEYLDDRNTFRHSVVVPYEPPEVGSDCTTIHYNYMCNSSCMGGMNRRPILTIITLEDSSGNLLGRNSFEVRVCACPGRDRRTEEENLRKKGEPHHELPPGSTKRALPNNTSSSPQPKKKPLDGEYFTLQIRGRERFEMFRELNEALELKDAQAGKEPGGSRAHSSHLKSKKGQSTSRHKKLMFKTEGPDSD

Regarding `COc1ccc(-c2ccc3cc(C(=O)O)ccc3c2)cc1C12CC3CC(CC(C3)C1)C2`, the result in experiment [1], in experiment [2], in experiment [6] and in [7] was inactive. Moreover, the AC50 in [3] is 3.62 µM (active); in [4] it was 2.12 µM (active); in experiment [5], 6.67 µM (active).
In the case of `CC1=CC(C)(C)Nc2ccccc21`, the outcome in experiment [1], in [2], in [3], in experiment [4], in experiment [5] and in experiment [6] was inactive. Also, in experiment [7], the result was inactive.
`CCCCCCCCCCCCCCCC(=O)OCC(COC(=O)CCCCCCCCCCCCCCC)OC(=O)CCCCCCCCCCCCCCC`: the molecule was called inactive in experiment [1], in [2], in [3], in [4], in experiment [5] and in experiment [6]. Moreover, the outcome in [7] was inactive.
Regarding `Nc1c(N=Nc2ccc(-c3ccc(N=Nc4cc(S(=O)(=O)O)c5ccccc5c4N)cc3)cc2)cc(S(=O)(=O)O)c2ccccc12`, the call in [1], in experiment [2], in experiment [3], in [4], in [5] and in experiment [6] was inactive. Further, the result in [7] was inactive.
`COc1cc(NS(=O)(=O)c2ccc(N)cc2)nc(OC)n1`: the call in experiment [1], in experiment [2], in experiment [3], in experiment [4], in experiment [5] and in experiment [6] was inactive. The result in experiment [7] was inactive.
On to `CC(C)(C)OC(=O)c1ccccc1C(=O)O`, for which the molecule was classed as inactive in experiment [1], in [2], in [3], in [4], in experiment [5] and in experiment [6]. Further, the result in experiment [7] was inactive.
Take `CC(C)C[P+](C)(CC(C)C)CC(C)C`: the result in [1], in [2], in [3], in experiment [4], in experiment [5] and in [6] was inactive. Also, the result in experiment [7] was inactive.
Regarding `CCCOC(=O)c1ccccc1`, the outcome in experiment [1], in experiment [2], in [3], in experiment [4], in experiment [5] and in experiment [6] was inactive. Also, the outcome in experiment [7] was inactive.
Turning to `O=C(c1ccc(O)cc1)c1ccc(Cl)cc1`, the result in experiment [1], in experiment [3] and in experiment [6] was inactive. Besides, the AC50 was 70.5 µM (active) in experiment [2], 80 µM (active) in experiment [4], 74.9 µM (active) in experiment [5] and 86.9 µM (active) in experiment [7].
On to `CCN[C@@H]1C[C@H](N)[C@@H](OC2OC(CN)=CCC2N)[C@H](O)[C@H]1O[C@H]1OC[C@](C)(O)[C@H](NC)[C@H]1O` (some centres not stated), for which the result in experiment [1], in experiment [2], in experiment [3], in experiment [4], in experiment [5] and in [6] was inactive. The result in experiment [7] was inactive.
Take `CCCC(CCC)C(=O)OC1C[C@H]2CC[C@@H](C1)[N+]2(C)C` (some centres not stated): the molecule was classed as inactive in experiment [1], in experiment [2], in experiment [3], in experiment [4], in experiment [5] and in [6]. Moreover, in [7], the outcome was inactive.
For `CC(=C\c1ccccc1)/C=C1/SC(=S)N(CC(=O)O)C1=O`, the molecule was classed as inactive in experiment [1], in [2], in [3], in experiment [4], in experiment [5] and in experiment [7].
As for `Nc1nccs1`, the outcome in [1], in experiment [2], in experiment [3], in experiment [4], in [5] and in [6] was inactive. Moreover, in [7], the result was inactive.
With `C=C1[C@@H]2CC[C@@H](C2)C1(C)C`, the molecule was called inactive in [1], in [2], in [3], in experiment [4], in [5] and in [6]. Further, in experiment [7], the outcome was inactive.
On to `C=CC(=O)CCCCC`, for which the molecule was called inactive in experiment [1], in [2], in [3], in experiment [4], in [5] and in [6]. Besides, the result in experiment [7] was inactive.
As for `CCOC(=O)C1=C(C)NC(C)=C(C(=O)OCC)C1c1ccccc1/C=C/C(=O)OC(C)(C)C`, the AC50 is 35.4 µM (active) in [1]; 38.6 µM (active) in experiment [2]; 43 µM (active) in [3]; 39.5 µM (active) in [4]; 26.5 µM (active) in experiment [5]. Besides, the outcome in experiment [6] and in experiment [7] was inactive.
As to `COc1cc(OC)c(C(=O)CCCN2CCCC2)c(OC)c1`, the molecule was classed as inactive in experiment [1], in experiment [2], in [3], in experiment [4], in [5] and in experiment [6]. The result in [7], in [8] and in [9] was inactive.
Consider `CCCCCCCC/C=C/CCCOC(C)=O`, for which the result in [1], in experiment [2], in [3], in [4], in experiment [5] and in [6] was inactive. In addition, the outcome in [7] and in experiment [10] was inactive.
On to `NCCS(=O)(=O)O`, for which the outcome in [1], in experiment [2], in experiment [3], in [4], in [5] and in [6] was inactive. In experiment [7], the outcome was inactive.
Turning to `CN1C(C(=O)Nc2ccccn2)=C(O)c2ccccc2S1(=O)=O`, the molecule was called inactive in [1], in [2], in [3], in experiment [4], in [5] and in experiment [6]. Further, in experiment [7], the outcome was inactive.
`Oc1ccc(Sc2ccc(O)cc2)cc1`: the molecule was classed as inactive in [1], in [3], in experiment [6] and in experiment [7]. Moreover, the AC50 is 69.4 µM (active) in [2], 69.8 µM (active) in experiment [4] and 70.4 µM (active) in [5].
As for `C=CC(C)(O)CC/C=C(\C)CCC=C(C)C` (configuration not stated), the call in [1], in [2], in experiment [3], in experiment [4], in [5] and in experiment [6] was inactive. Besides, the outcome in experiment [7] was inactive.
Consider `COc1ccc(C(=O)Nc2ccccc2)cc1[N+](=O)[O-]`, for which the molecule was called inactive in experiment [1], in experiment [2], in experiment [3], in experiment [4], in experiment [5] and in [6]. In addition, the result in [7] was inactive.
Turning to `Cc1ncc([N+](=O)[O-])n1CC(C)O` (configuration not stated), the molecule was classed as inactive in experiment [1], in [2], in experiment [3], in experiment [4], in experiment [5] and in experiment [6]. Further, in [7], the outcome was inactive.
With `N=C(N)n1cccn1`, the molecule was classed as inactive in experiment [1], in experiment [2], in experiment [3], in [4], in experiment [5] and in experiment [6]. In addition, in [7], the outcome was inactive.
